# Data: ChEMBL document CHEMBL3988442, “University of Dundee, Small-Polar-MMV Screening Library” (2021)
# In all, about 53,000 compounds went through this assay and about 900 (1.7%) showed an effect of 50% or more. This is one part of a sample in which strong results are shown more often than they occur.
# System: Mycobacterium tuberculosis
# Experiment: Cornell - Phenotypic assay to identify agents that inhibit growth of Mycobacterium tuberculosis
# Format: functional
# Parameters: scale not given: direction of the effect not stated beside the values
# Conditions: 10 mM as filed; unlikely as a test dose
row,SMILES,Percent Effect [%]
1,Cc1ccccc1N1CCN(c2nc(N(C)C)nc3c2CCNC3)CC1,-18.26
2,CCS(=O)(=O)N1CC(c2nc(-c3cccs3)no2)C1,8.063
3,Cc1nc(-c2ccccc2)nc2c1CCN(Cc1nccn1C)CC2,6.349
4,CNC(=O)C(C)CN(C)C(=O)Nc1cc(F)cc(Br)c1 (configuration not stated),72.87
5,CCOc1ncccc1CNS(=O)(=O)c1ccc2c(c1)CCC2,13.09
6,Cn1cc(CN2CCCCC2c2ccc(-c3cccc(Cl)c3)nc2)cn1 (configuration not stated),30.06
7,O=S(=O)(NCCNc1ccc(-n2cccc2)nn1)c1cccs1,107.8
8,Cc1cc(C2CCCCN2C(=O)c2ccsc2)nc2nccn12 (configuration not stated),-13.93
9,CCCS(=O)(=O)N1CCN(c2ccnc(N3CCCC3)n2)CC1,-0.1963
10,O=S(=O)(Nc1cnc(N2CCOCC2)nc1)c1ccc(Cl)cc1,-17.06
11,CNS(=O)(=O)c1cc(C(=O)NC2CCOc3ccccc32)cc(C)c1C (configuration not stated),-0.5765
12,Cc1c(S(=O)(=O)NCC(C)C)cnn1C,-2.001
13,Cc1cc(NCc2ccc(CO)cc2)n2nc(C)cc2n1,-38.88
14,O=C(c1ccc(S(=O)(=O)N2CCSCC2)cc1)N1CCC(O)C1 (configuration not stated),10.6
15,COCCNC(=O)CCc1c(C)nn(-c2nc(C)c(C)c(=O)[nH]2)c1C,25.57
16,Cn1cccc1C(=O)N1CCC2(CC1)COC(COc1ccccn1)C2.O=C(O)C(F)(F)F (configuration not stated),9.973
17,O=C(O)C(F)(F)F.O=C1CC2(CCN(Cc3ccccn3)C2)CN1c1cncnc1 (configuration not stated),17.37
18,Cc1nc(CCC(N)=O)cc(C2CCCCN2S(C)(=O)=O)n1 (configuration not stated),34.9
19,Cc1ccc(CC2CCCN2CC(=O)NCc2cccnc2)cc1 (configuration not stated),13.39
20,Cc1ccc(S(=O)(=O)NC2=NCN(CCc3cccs3)CN2)cc1,-5.965
21,CC(C)n1nccc1CN1Cc2nccn2CC1c1ccccc1 (configuration not stated),55.64
22,COc1nccnc1-c1cc(NC2CCCC2)nc2[nH]ccc12,101.6
23,Cc1nc(C)n(CC2CCCCN2Cc2cn3ccccc3n2)n1 (configuration not stated),-36.82
24,CCS(=O)(=O)N1CCC2(CC1)CN(c1cccnc1)C(=O)CO2.O=C(O)C(F)(F)F,-1.862
25,Cc1cccc(CN2CC[C@@H]3[C@@H]2CCN3C(=O)Cc2cccs2)n1.O=C(O)C(F)(F)F.O=C(O)C(F)(F)F,14.31
26,Cc1cc(-c2ccc(=O)n(CCNC(=O)C3CCC3)n2)c(C)o1,-20.09

row,SMILES,Percent Effect [%]
1,CCC1CCCCN1C(=O)Cn1nc(-c2ccc(C)s2)cc(N)c1=O (configuration not stated),45.47
2,COCCNc1cc(-c2ccccc2C(N)=O)c2cc[nH]c2n1,26.26
3,O=C(NS(=O)(=O)c1cccnc1)C1CC(c2ccccc2)=NO1 (configuration not stated),35.93
4,COCC(=O)NC[C@]1(O)CN(Cc2ccc3c(c2)OCCO3)C[C@H]1O,24.95
5,COc1ccccc1C1CCN(C(=O)CN2C(=O)OC(C)(C)C2=O)CC1,53.49
6,Cc1noc([C@H]2C[C@H]3OCC[C@H]3N(Cc3ccc4c(c3)OCO4)C2)n1.O=C(O)C(F)(F)F,10.54
7,COCC(=O)N1Cc2nc3c(C)c(-c4cccs4)nn3c(O)c2C1,3.993
8,Cn1cc(Br)c(C(=O)NCCn2cc(Br)cn2)n1,8.473
9,Cc1cc(-c2cnc(N3CCCCCC3)nc2-c2cccnc2C)on1,62.64
10,N#Cc1c(Cl)nsc1NCc1ccc(N2CCSCC2)cc1,23.04
11,COC(=O)CNC(=O)C1CCN(S(C)(=O)=O)CC1,-1.242
12,CN(Cc1cccnc1)[C@@H]1CN(Cc2ccccn2)[C@@H]2CCCO[C@H]12,51.65
13,CC1CCN(c2ccnc3ccc(Br)cc23)CC1,84.63
14,Cc1cc(NCc2ccco2)nc2[nH]nc(N)c12,73.02
15,Cn1cc(-c2cc(C(F)F)n3nc(CCC(=O)O)nc3n2)cn1,-6.676
16,CN(Cc1cccs1)C1CCC[C@@H]2CN(C(=O)c3cccn3C)C[C@H]12 (some centres not stated),28.44
17,CCc1ccc(C(=O)NCC2CCCN2CC)o1 (configuration not stated),3.045
18,CN(C)c1ncc(CN2CCC(O)(c3ccccc3F)CC2)cn1.O=C(O)CC(O)(CC(=O)O)C(=O)O,6.266
19,O=C(C1CCC1)N1C[C@@H]2CCN(c3cccnc3)C[C@@H]2C1.O=C(O)C(F)(F)F,-17.68
20,COc1cccc2ccc(N3CCC(O)(C(=O)O)CC3)nc12,-24.68
21,COc1cccc(-c2cccc(N3CCC(N[C@@H]4CCOC4)CC3)c2)c1,39.62
22,COc1cccc(N2CCN(Cc3cccc(CCN)c3)CC2=O)c1,56.89
23,NC(=O)C1CCCN1C(=O)c1cc(C2CC2)nc2ccc(F)cc12 (configuration not stated),-27.79
24,O=S(=O)(c1ccc(F)c(F)c1)N1CCCC(c2nccs2)C1 (configuration not stated),-0.9721
25,Cc1nn(C)c2nc(-c3ccccn3)nc(NCCCOC(C)C)c12,64.07
26,O=S(=O)(c1cccnc1)N1CCC(OCCCc2ccccc2)C1 (configuration not stated),55.63

row,SMILES,Percent Effect [%]
1,c1cnc2[nH]c(C3CCCC3)c(CN3CCCCC3)c2c1,34.75
2,NCCc1cccc(CN2CCN(c3ccccc3)C(=O)C2)c1,-23.11
3,Cc1cc2ccccc2n1CCC(=O)N1CCCCC1CCO (configuration not stated),105.9
4,CCC(C(=O)Nc1ccc2cn(CC)nc2c1)N1CCCC1=O (configuration not stated),13.02
5,O=C(c1ccc[nH]1)N1CCOCC12CCCC2,-33.44
6,CCOC(=O)COc1cccc(NC(=O)C2COCCO2)c1 (configuration not stated),12.18
7,Cc1cc2nc(O)c(O)nc2cc1S(=O)(=O)NC1CC1,1.29
8,Cc1cc(C(F)(F)F)nn1CCCNC(=O)C1CCCO1 (configuration not stated),-51.46
9,Cc1csc(CNc2cccc(OCCN3CCCC3)c2)n1,34.79
10,COCCC(=O)N1C[C@H]2CN(Cc3cccnc3)C(=O)[C@H]2C1.O=C(O)C(F)(F)F,9.901
11,Cc1nc(-c2ccncc2)ncc1C(C)NC(=O)Cn1ccccc1=O (configuration not stated),-23.83
12,Cc1ncncc1-c1ccnc(N)n1,1.831
13,Cc1nc(C)n(CC2CCCN(Cc3ccc4c(c3)OCCO4)C2)n1 (configuration not stated),7.597
14,CN(C)CCNC(=O)CC1CCN(c2cccnn2)CC1,8.308
15,Cn1cc(CN(Cc2ccccn2)Cc2ccccc2Cl)cn1,9.224
16,Cc1cnn(CC(C)NCc2csc(-c3cccs3)n2)c1 (configuration not stated),3.673
17,CN(Cc1cc2cc(F)ccc2[nH]1)C(=O)C1CC(=O)N(C(C)(C)C)C1 (configuration not stated),23.39
18,CC(=O)NCc1ccc(-c2ccccc2C(=O)O)cn1,56.71
19,CCC1CCCCN1C(=O)Cn1nc(-c2cc(C)oc2C)cc(N)c1=O (configuration not stated),52.47
20,CN(C)C[C@@H]1C[C@@H]2CN(C(=O)Cc3cccs3)CC[C@@H]2N1C,-13.85
21,CCn1c(C2CCN(C(=O)c3cc(C4CC4)on3)CC2)nn(C)c1=O,4.422
22,CCc1ccc(C(COC)NC(=O)c2ccc(F)c(NC(C)=O)c2)o1 (configuration not stated),-34.26
23,Cc1cc(NC(=O)Cn2ccc(=O)c3ccccc32)[nH]n1,-8.025
24,CCOC(=O)NCCC(O)c1ccoc1 (configuration not stated),23.86
25,O=C(NC[C@]12COC[C@H]1CN(CC1CCOCC1)C2)c1ccccc1.O=C(O)C(F)(F)F,14.72
26,CO[C@@H]1CCN(c2nnc(C)s2)C[C@@H]1Cc1ccccc1.O=C(O)C(F)(F)F,33.57

row,SMILES,Percent Effect [%]
1,COc1cccc(N2CCC(CNC(=O)NCc3ccco3)C2)c1 (configuration not stated),-31.24
2,CNC(=O)C1CCCN1C(=O)NCCCc1cccc(F)c1 (configuration not stated),3.774
3,CCc1ccc(CN2C[C@@H](c3nc(C)no3)C[C@H]3OCC[C@H]32)o1.O=C(O)C(F)(F)F,28.15
4,CC(C)N(C(=O)CCc1ccco1)C1CCOCC1,2.754
5,COc1c(CNCc2nnc3n2CCCCC3)c(C)nn1C.Cl,31.65
6,Fc1ccccc1CC1CCN(Cc2ccccn2)CC1,29.36
7,Cc1cc(C(=O)N(C)CCN(C)C(=O)OC(C)(C)C)oc1C,-8.303
8,CC(C)Cn1ccnc1CNC(=O)N1CCCC1CN1CCOCC1 (configuration not stated),7.761
9,CC(C)(C)n1ncc2c(=O)[nH]c(N3CCN(CC(F)F)CC3)nc21,62.42
10,Cc1nc(CN2CCCN(Cc3nc4c(F)cccc4[nH]3)CC2)no1,-62.54
11,CCO[C@H]1CO[C@@]2(CCN(Cc3ccc4c(c3)OCO4)C2)C1.O=C(O)C(F)(F)F,22.33
12,CCC(c1ccccc1)S(=O)(=O)CCO (configuration not stated),-20.37
13,Cc1cc(NC(=O)c2nc(N3CCCC3)ncc2Cl)nc(C(C)C)n1,24.2
14,CCC1CN(CCNS(C)(=O)=O)c2ccccc2O1 (configuration not stated),23.74
15,COc1ccc(CNC(Cc2ccsc2)c2ccc(C)cn2)cc1OC.Cl (configuration not stated),26.36
16,CN(CCS(=O)(=O)c1cc(Cl)ccc1Cl)CC(N)=O,108.8
17,CCCS(=O)(=O)NCCn1ccc(-c2cccs2)n1,-17.91
18,COc1cccc(-c2nc(CNC(C)Cn3cccn3)cs2)c1 (configuration not stated),32.64
19,CC(=O)N[C@@H]1CN(C2CCN(c3cccc(Cl)c3)CC2)C[C@H]1C(C)C,62.82
20,O=c1[nH]c(CCN2CCCC(Cn3cncn3)C2)nc2ccccc12 (configuration not stated),33.45
21,CCSc1cccc(NCc2cccnc2)c1,12.75
22,O=C(CN1CCOCC1)Nc1ccc(C(F)(F)F)cc1Cl,-3.484
23,Cc1ccc(CN2CCC3(CCCN3C(=O)C(C)C)CC2)o1,-8.279
24,Cc1cc(NC(=O)c2ccc(C)c(F)c2)[nH]n1,32.04
